Shown are actives, neighbours in structure and some others; about 3.5% of the full set was active somewhere.
GPR151 ag = human GPR151 activation | Q8TDV0 | AID 1508602 | hit rate 1% among 650,000 | PathHunter beta-arrestin GPR151 cells, luminescence | activation, % at 11.2 µM; in the data active = activation above about 4.9%;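 note: 0% = median of compound wells and 100% = cells with positive control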
Target sequence (Q8TDV0 whole entry, looked up): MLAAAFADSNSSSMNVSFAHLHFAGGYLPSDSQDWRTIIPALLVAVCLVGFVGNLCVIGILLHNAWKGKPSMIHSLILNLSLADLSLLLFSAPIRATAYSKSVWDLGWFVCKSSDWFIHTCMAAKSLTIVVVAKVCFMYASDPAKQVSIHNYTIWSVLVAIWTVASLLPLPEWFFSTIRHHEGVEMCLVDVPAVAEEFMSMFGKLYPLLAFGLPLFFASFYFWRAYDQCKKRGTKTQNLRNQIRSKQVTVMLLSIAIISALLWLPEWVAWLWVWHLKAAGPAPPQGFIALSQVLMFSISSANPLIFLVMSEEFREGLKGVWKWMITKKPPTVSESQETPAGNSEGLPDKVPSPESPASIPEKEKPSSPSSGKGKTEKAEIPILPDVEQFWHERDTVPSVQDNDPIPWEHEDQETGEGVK
MITF primary = blocks human microphthalmia-associated transcription factor. O75030. AlphaScreen MITF homodimerization, bead proximity signal. inhibition, % at 2.6 µM. hit rate 0.91% among 650,000. AID 1259374; in the data active = inhibition above about 50%;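 note: 0% = vehicle wells with protein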
FBW7 act = activators of human E3 ligase FBW7 | Q969H0 | AlphaScreen FBW7–phospho-cyclin E peptide binding, activator screen | normalized activity (activation), % at 26.1 µM | hit rate 0.13% among 650,000; in the data active = normalized activity above about 1.9%;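 note: purified mutant Fbw7 with reduced substrate affinity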
TEAD-YAP block = TEAD-YAP interaction inhibition; HEK-TIYL cells, TEAD-Gal4/YAP UAS-luciferase luminescence; inhibition, % at 9.12 µM; hit rate 1.4% among 640,000; in the data active = inhibition above about 32%;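 note: 0% = median of test compound wells and 100% = reference inhibitor wells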
MITF confirm = human MITF inhibition, confirmation; shares compounds with MITF primary; AlphaScreen MITF homodimerization, biotin/His-MITF beads; inhibition, % at 2.6 µM; hit rate 16% among 4,700; AID 1259372;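 active = inhibition above a cutoff derived from the DMSO control wells, cut at about 28% in these data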;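 note: 0% = MITF dimer wells with DMSO only; inhibitors lower the bead chemiluminescence by keeping MITF from dimerizing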
AlphaScreen DR = counter-screen: compounds optically interfering with AlphaScreen. AlphaScreen optical interference counterscreen, cell-free. hit rate 6% among 480. AID 1259373. shares compounds with MITF primary. IC50, µM; call rule not given here
AS interf ctr = counter-screen: compounds optically interfering with AlphaScreen; inhibition, % at 2.6 µM; LysRS AlphaScreen counterscreen, signal interference, triplicate; shares compounds with MITF primary; hit rate 7.6% among 4,700;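 active = inhibition above a cutoff derived from the DMSO control wells, cut at about 30% in these data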
An asterisk follows results filed as active; nt = not tested or not shown.

SMILES	GPR151 ag	MITF primary	FBW7 act	TEAD-YAP block	MITF confirm	AS interf ctr	others
CC(=O)Nc1ccc(-c2noc(CC3CCCN(Cc4cccc(F)c4C)C3)n2)cc1 (stereo not given)	0	nt	nt	nt	nt	nt
COc1cccc(C2C(C(=O)Nc3ccc(Br)cn3)=C(C)NC3=C2C(=O)CCC3)c1OC (stereo not given)	1	4	0	-8	nt	nt
c1ccc(-c2csc3ncnc(NCc4ccccn4)c23)cc1	0	-2	0	13	nt	nt
Cc1ccc(N(C(C)C(=O)N2CCN(c3cccc(Cl)c3)CC2)S(C)(=O)=O)cc1C (stereo not given)	2	13	0	12	nt	nt
COc1cc(C(=O)Nc2sc3c(c2C#N)CCC(C)C3)cc(OC)c1OC (stereo not given)	0	9	1	9	nt	nt
O=C(Nc1ccc(-c2nc3ncccc3o2)cc1)c1ccc([N+](=O)[O-])cc1Cl	-1	11	0	-4	nt	nt
Cc1cc(C)n2c(SCCNCCO)nnc2n1	1	27	0	5	nt	nt
COc1ccc(CN2CCC(N3CCCCC3)CC2)cc1	-1	54*	0	-10	16	-12
CCOC(=O)c1c(NC(=O)CN2CCN(CC)CC2)sc2c1CCC2	2	80*	0	-2	7	7
Oc1ccc(Cn2ccnc2)c2cccnc12	-1	109*	0	14	112*	100*
COc1ccc(NS(=O)(=O)c2ccc(NC(=O)c3ccc4c(c3)OCO4)cc2)cc1	1	-5	0	21	nt	nt
COc1ccc2ccccc2c1CN1CCN(C)C(CCO)C1 (stereo not given)	1	-1	0	-1	nt	nt
COc1ccc(OCc2cc(C(=O)N3CCCCC3CO)no2)c(Cl)c1 (stereo not given)	1	9	0	-42	nt	nt
CCN1CCN(CCOc2ccc(C#N)cc2)CC1	0	54*	0	9	6	8
CCOCCCNC(=O)CCc1nnc(CCC2CCCCC2)o1	-3	-2	0	-14	nt	nt
O=C(NCc1ccc2c(c1)OCO2)c1ccc(N2CC3CC(C2)c2cccc(=O)n2C3)c(NS(=O)(=O)c2ccc(Cl)cc2)c1 (stereo not given)	0	-2	-1	-16	nt	nt
O=C1CC(c2ccc(Br)cc2)=NO1	0	19	0	-8	nt	nt
Cc1ccc(/C=C(\C#N)C(=O)Nc2c(Cl)cccc2Cl)o1	-2	74*	0	-14	5	18
Nc1cc2c(S(=O)(=O)O)cc(S(=O)(=O)O)cc2cc1S(=O)(=O)O	0	52*	0	1	35*	28	AlphaScreen DR=>6.5
CN=C1SC(CC(=O)Nc2cccc(C(=O)O)c2)C(=O)N1C (stereo not given)	3	53*	0	10	36*	9	AlphaScreen DR=>6.5
COc1cccc(C2CC(=O)Nc3cc(C)c(C)cc32)c1OC (stereo not given)	3	0	0	10	nt	nt
O=C(C1CCCN(Cc2ccncc2)C1)N1CCCCC1 (stereo not given)	-1	103*	0	-6	-17	-3
COc1ccc(C2NC(C(=O)O)C3C(=O)N(c4ccc(F)cc4)C(=O)C23)c(OC)c1OC (stereo not given)	1	8	0	0	nt	nt
COc1ccc(C)c2sc(N(Cc3ccncc3)C(=O)c3ccc(Br)s3)nc12	0	-8	0	9	nt	nt
Clc1cccc(C2Nc3c(Cl)cccc3C3C=CCC32)c1Cl (stereo not given)	0	-1	0	-2	nt	nt
SMILES	GPR151 ag	MITF primary	FBW7 act	TEAD-YAP block	MITF confirm	AS interf ctr	others
COc1cccc(NC(=O)CSc2cn(CC(=O)N3CCOCC3)c3ccccc23)c1	0	0	1	2	nt	nt
CCc1nc2sc(C(c3ccc(C(C)C)cc3)N3CCCC3)c(O)n2n1 (stereo not given)	1	57*	0	1	0	-3
O=S(=O)(Nc1ccccn1)c1ccc(N=Cc2ccc3c(c2)OCO3)cc1	1	74*	0	5	8	13
c1ccc(CN2CCN(Cc3ccncc3)CC2)cc1	0	80*	0	6	-8	0
CC(C)n1c(NCCN2CCOCC2)nc2c(NCCN3CCOCC3)ncnc21	0	67*	0	2	-1	10
O=S(=O)(c1ccc2ccccc2c1)N1CCN(Cc2ccccc2F)CC1	0	54*	0	1	11	16
CCOc1ccc(/C=C2\C(=O)ON=C2c2ccccc2)cc1	0	6	0	-5	nt	nt
COc1ccc(CN2CCN(Cc3ccc(SC)cc3)CC2)cc1OC	2	76*	0	35*	20	19
Cc1sc(NC(=O)COc2ccccc2)c(C(N)=O)c1C	1	25	0	-74	nt	nt
CS(=O)(=O)N(Cc1ccco1)C1CCN(CCc2cccs2)CC1	0	4	0	5	nt	nt
Cc1cccc(NC(=O)CN(c2ccc(I)cc2)S(C)(=O)=O)c1	0	71*	0	-75	-2	0
c1ccc(C2CCC(N3CCN(Cc4ccccn4)CC3)CC2)cc1 (stereo not given)	-2	68*	0	-1	9	12
CCOC(=O)c1c(NC(=O)CSc2nnc(C)s2)sc2c1CCC2	-1	54*	0	4	-7	20
O=Cc1ccc(OC(=O)C2CCC(N3C(=O)C4CC=CCC4C3=O)CC2)cc1 (stereo not given)	-1	9	0	2	nt	nt
CC(C1CC1)N(C(=O)c1ccc([N+](=O)[O-])cc1)c1ccccc1 (stereo not given)	0	-1	0	3	nt	nt
O=C(c1ccco1)N1CCN(Cc2ccccc2Br)CC1	0	60*	0	-40	6	14
C#CCn1c(=O)oc2cc(Cl)ccc21	-1	16	0	10	nt	nt
CC(C)c1ccccc1NC(=O)CCc1csc(NC(=O)c2ccc(F)cc2)n1	1	1	0	23	nt	nt
c1ccc(N2CCN(Cc3nnnn3Cc3cccs3)CC2)cc1	1	-1	0	-2	nt	nt
O=C(O)C1CCN(Cc2ccccn2)CC1	1	-5	0	0	nt	nt
CC(C)N1CCN(C(=O)c2ccco2)CC1	0	51*	0	3	2	1
COc1ccccc1CCNS(=O)(=O)c1cn(C)c(=O)n(C)c1=O	3	-4	0	6	nt	nt
Cc1c(NC(=O)C(C)OC(=O)c2cc3c(s2)CCC3)c(=O)n(-c2ccccc2)n1C (stereo not given)	-1	80*	0	8	80*	10	AlphaScreen DR=>6.7
CC(NCCCN(C)C)C(=O)NCc1ccco1 (stereo not given)	1	57*	0	-12	7	9
CCOC(=O)c1ccc(NC(=O)CN2CCN(CC(=O)c3ccco3)CC2)cc1	0	79*	0	2	5	20
Cc1cc(C(=O)NNC(=S)NC(=O)/C=C/c2ccccc2Cl)n[nH]1	0	72*	0	-46	34*	70*
O=C(NC1CCc2ccccc21)c1ccc(-n2cc(NC(=O)C3CCOCC3)cn2)cc1 (stereo not given)	0	-9	0	-4	nt	nt
C=CCN(c1ccccc1)S(=O)(=O)c1ccc(F)c(C(=O)NCC(OC)OC)c1	1	8	0	3	nt	nt
COC(=O)c1ccc(Nc2nc3ccccc3n3c(C)nnc23)cc1	2	-3	0	4	nt	nt
O=C(c1ccccc1F)N(Cc1ccccc1)c1ccccn1	0	71*	0	11	8	18

Compound activity from PubChem BioAssay.
